Source: PubChem (The Scripps Research Institute Molecular Screening Center)
Only some compounds are listed: those with a hit (about 3.5% of all), similar ones and a draw of the others.
TEAD-YAP inh: TEAD-YAP interaction inhibition, primary screen, TEAD-YAP interaction inhibitor project, luminescence, HEK-TIYL cells; actives 1.4% (n = 640,000); inhibition, % at 9.12 µM; TEAD-Gal4/YAP UAS-luciferase luminescence; in the data active = inhibition above about 32%
MITF inh: MITF inhibitors, primary screen, biochemical, AlphaScreen, human; Microphthalmia-associated transcription factor (Homo sapiens), O75030; AID 1259374, 2018; actives 0.91% (n = 650,000); inhibition, % at 2.6 µM; AlphaScreen MITF homodimerization, bead proximity signal; in the data active = inhibition above about 50%
Target sequence (O75030 whole entry, looked up): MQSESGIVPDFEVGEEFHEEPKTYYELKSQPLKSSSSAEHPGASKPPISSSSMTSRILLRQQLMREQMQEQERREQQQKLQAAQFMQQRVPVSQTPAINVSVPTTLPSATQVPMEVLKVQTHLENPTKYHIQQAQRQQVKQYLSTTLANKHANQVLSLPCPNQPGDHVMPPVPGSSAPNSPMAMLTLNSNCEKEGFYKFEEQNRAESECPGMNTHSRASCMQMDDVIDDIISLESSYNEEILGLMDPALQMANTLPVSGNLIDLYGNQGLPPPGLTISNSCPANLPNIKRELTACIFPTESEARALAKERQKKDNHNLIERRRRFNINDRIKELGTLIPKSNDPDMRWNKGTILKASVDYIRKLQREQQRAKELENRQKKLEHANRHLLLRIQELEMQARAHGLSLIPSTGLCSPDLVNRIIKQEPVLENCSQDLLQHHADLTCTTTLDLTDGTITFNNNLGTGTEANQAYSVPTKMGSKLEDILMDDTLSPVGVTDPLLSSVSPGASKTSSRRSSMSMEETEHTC
FBW7 activator: FBW7 E3 ligase activators, primary screen, biochemical, AlphaScreen, human; F-box/WD repeat-containing protein 7 (Homo sapiens), Q969H0; AlphaScreen FBW7–phospho-cyclin E peptide binding, activator screen; normalized activity (activation), % at 26.1 µM; actives 0.13% (n = 650,000); AID 1259310, 2017; in the data active = normalized activity above about 1.9%;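 also: purified mutant Fbw7 with reduced substrate affinity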
GPR151 activ: activators of human GPR151, primary screen, cell-based, PathHunter beta-arrestin, luminescence; G-protein coupled receptor 151 (Homo sapiens), Q8TDV0; activation, % at 11.2 µM; PathHunter beta-arrestin GPR151 cells; AID 1508602, 2020; actives 1% (n = 650,000); in the data active = activation above about 4.9%
MITF confirm: MITF inhibitors, retest of hits, confirmation, biochemical, AlphaScreen, triplicate | shares compounds with MITF inh | AlphaScreen MITF homodimerization, biotin/His-MITF beads | inhibition, % at 2.6 µM | actives 16% (n = 4,700) | AID 1259372, 2018;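 active = inhibition above a cutoff derived from the DMSO control wells, cut at about 28% in these data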;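 also: inhibitors lower the bead chemiluminescence by keeping MITF from dimerizing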
AlphaScreen intf2: AlphaScreen optical interference compounds, counter-screen for MITF inhibitor project, biochemical, triplicate; shares compounds with MITF inh; LysRS AlphaScreen counterscreen, signal interference; inhibition, % at 2.6 µM; actives 7.6% (n = 4,700); AID 1259376, 2018;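 active = inhibition above a cutoff derived from the DMSO control wells, cut at about 30% in these data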
Numbers stand for hits; 0 = inactive; - = not tested or not shown.

SMILES	TEAD-YAP inh	MITF inh	FBW7 activator	GPR151 activ	MITF confirm	AlphaScreen intf2
O=C(O)C1CC(O)CN1S(=O)(=O)c1ccc(Cl)c(Cl)c1 (stereo not given)	0	65.5	0	0	0	0
N#C/C(=C\c1c[nH]c2ccccc12)C(=O)Nc1ccc([N+](=O)[O-])cc1Cl	0	0	0	0	-	-
CCOc1ccc(Nc2nc(N)nc(CN3CCN(c4cccc(Cl)c4)CC3)n2)cc1	0	0	0	0	-	-
O=C1C(=O)N(CCOCCO)C(c2cccs2)/C1=C(\O)c1ccc(F)cc1 (stereo not given)	0	55	0	0	0	0
OCCC1CCCCN1c1ccnc2c(-c3ccc(CO)cc3)cnn12 (stereo not given)	0	0	0	0	-	-
COc1ccc(C(=O)NCCCN(C)C)c(OC)c1	0	0	0	0	-	-
COc1cc(/C=C/C(=O)Nc2nnc(C(F)(F)F)s2)cc(OC)c1OC	0	52	0	0	0	0
Cc1ccc(C(=O)N/C(=C\c2cccs2)C(=O)NCCN2CCOCC2)cc1	0	0	0	0	-	-
CCOC(=O)c1sc(NC(=O)CN2CCCCC2C)c(C(=O)OCC)c1C (stereo not given)	0	0	0	0	-	-
Cc1ccc(OCC(=O)N/N=C/c2cc(O)ccc2O)cc1	0	0	0	0	-	-
O=C1C(NC2CCCCC2)=C(N2CCCCC2)C(=O)c2ccccc21	0	0	0	0	-	-
c1ccn2cc(CN3CCCCC3)nc2c1	0	82.1	0	0	0	0
Cn1c(C(=O)O)cc(=O)n(C)c1=O	0	0	0	0	-	-
COCCCNCCOc1ccc(C(C)C)c(C)c1	0	60	0	0	0	0
CCOC(=O)CCCCC(=O)c1[nH]c(=O)n(C(=O)c2ccccc2)c1C	0	89	0	0	115	98
COc1ccc(CN2CCN(Cc3c[nH]c4ccccc34)CC2)c(OC)c1OC	0	62	0	0	0	0
O=[N+]([O-])c1ccccc1CN1CCN(CC2CC3C=CC2C3)CC1 (stereo not given)	0	66.6	0	0	0	0
O=C(NCC1CCCO1)c1ccc2c(=O)n(Cc3cccc(Br)c3)c(=S)[nH]c2c1 (stereo not given)	0	58	0	0	0	0
Cc1ccccc1CSc1nc2[nH]ncc2c(=O)[nH]1	0	0	0	0	-	-
COc1cccc(CN2CCN(Cc3cccc(C)c3)CC2)c1OC	0	76	0	0	0	0
O=C(C1CCN(Cc2ccc(F)cc2)CC1)N1CCN(Cc2ccccc2)CC1	0	62	0	0	0	0
CCN(Cc1ccccc1)C1CCN(Cc2ccccn2)CC1	0	59	0	0	0	0
Cc1nc2ccccc2c2nc3ccccc3n12	0	0	0	0	-	-
Cc1ccc(S(=O)(=O)N2CCN(CC3CC4C=CC3C4)CC2)cc1 (stereo not given)	0	68.1	0	0	0	0
O=S(=O)(c1ccc2c(c1)OCCO2)N1CCCC(N2CCOCC2)C1 (stereo not given)	0	0	0	0	-	-
SMILES	TEAD-YAP inh	MITF inh	FBW7 activator	GPR151 activ	MITF confirm	AlphaScreen intf2
Cn1nc(CC(=O)Nc2ccc(Br)cc2F)c2ccccc2c1=O	0	0	0	0	-	-
CN(C)c1cccc(Nc2cc(C(=O)NCCc3ccc(O)cc3)c3ccccc3n2)c1	0	70	0	0	0	0
CCc1cc2c(SCC(=O)c3ccccc3)ncnc2s1	0	0	0	0	-	-
O=C(Nc1ccc2[nH]ncc2c1)[C@@H]1CCCN1C(=O)C(O)c1ccccc1 (stereo not given in full)	0	0	0	0	-	-
CCS(=O)(=O)N1CCN(CC(=O)NC2CCCCC2)CC1	0	54	0	0	0	0
CCCCNS(=O)(=O)c1ccc(NC(=O)/C=C/c2ccccc2[N+](=O)[O-])cc1	0	0	0	0	-	-
CCOC(=O)c1[nH]c2ccccc2c1NC(=O)OC	0	0	0	0	-	-
CCC1CCCCN1C(=O)Cn1nc([N+](=O)[O-])cc1C (stereo not given)	0	91	0	0	0	0
OCCN1CCN(c2cc(-c3ccccc3)c3ccccc3n2)CC1	0	76	0	0	0	0
COc1ccccc1CN1CCN(Cc2cccnc2)CC1	0	84	0	0	0	0
COc1ccc(CC(=O)Nc2ccccc2NC(C)=O)cc1	0	0	0	0	-	-
COCCNC(=O)CCCCn1c(=S)[nH]c2c([nH]c3ccc(OC)cc32)c1=O	0	52	0	0	0	41
O=c1cc(CO)oc(C(Nc2cccc(F)c2)c2ccccn2)c1O (stereo not given)	0	0	0	0	-	-
c1ccc(N2CCN(C3CCN(Cc4ccccn4)CC3)CC2)cc1	0	54	0	0	0	0
CC(C(=O)Nc1ccc(F)cc1)N1CCCC1 (stereo not given)	0	0	0	0	-	-
Cc1cc(C)n(-c2ccc(NC(=O)C3CCN(Cc4cccnc4)CC3)cc2)n1	0	0	0	0	-	-
O=C(Nc1cc(-c2cccs2)nn1CCO)C1CCC1	0	0	0	0	-	-
Cc1cc(=O)[nH]c(-n2[nH]c(C)c(Cc3ccccc3)c2=O)n1	0	0	0	0	-	-
Cc1ccc2nc(-c3ccc(NC(=O)CNCC(C)(C)CN(C)C)cc3)sc2c1	0	52	0	0	0	0
CC(=O)c1ccc(NC(=O)CSc2nnc3[nH]c(=O)c(C)c(C)n23)cc1	0	56	0	0	0	0
O=C1CCCN1CCn1cnc2c(Nc3ccc(Oc4ccccc4)cc3)nc(N3CCc4ccccc4C3)nc21	0	0	0	0	-	-
COc1ccc(CN2CCN(Cc3ccc(OC)cc3OC)CC2)c(OC)c1	0	72.2	0	0	0	0
CCCC(=O)c1ccc(N2CCN(C(=O)c3cc(F)c(F)cc3Cl)CC2)c(F)c1	0	0	0	0	-	-
COc1ccc(OC)c(CN2CCN(Cc3cccnc3)CC2)c1	0	82	0	0	0	0
CCc1c(C)sc2ncn(C3CCN(C(=O)CCn4nc(C)cc4C)CC3)c(=O)c12	0	0	0	0	-	-
SMILES	TEAD-YAP inh	MITF inh	FBW7 activator	GPR151 activ	MITF confirm	AlphaScreen intf2
OCCN1CCN(Cc2ccc(Br)s2)CC1	0	59	0	0	0	0
c1ccc(Nc2nc(Nc3ccncc3)nc3nc[nH]c23)cc1	0	0	0	0	-	-
COc1ccc(C)cc1S(=O)(=O)N(C)CC(=O)Nc1ccccc1C(F)(F)F	0	0	0	0	-	-
C=CCn1c(SCC(=O)O)nc2sc(C)c(C)c2c1=O	0	81	0	0	0	0
CCOC(=O)NC(Nc1nc(C2CC2)cs1)(C(=O)OCC)C(F)(F)F (stereo not given)	0	0	0	0	-	-
O=[N+]([O-])c1ccc(CN2CCN(Cc3ccncc3)CC2)cc1	0	64.5	0	0	0	0
COc1cccc(NC(=O)c2ccc(NC(=O)C(C)(C)C)cc2)c1	0	0	0	0	-	-
